Data on ten molecules can be found in PubChem BioAssay (NCI).

About 79,000 compounds went through this panel and 15% of them were active in at least one assay; those are over-represented in the sample as a whole. Values without a mark were called inactive. Active and inactive are the calls of the source. Rule as the data show it: active = growth inhibition above about 70%; inactive = the rest.

A short description of test [1]: NCI Yeast Anticancer Drug Screen. Data for the rad50 strain (AID 155).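 Also: 0% = growth of vehicle-only cultures of the same strain.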 The note with it: S. cerevisiae rad50 strain growth inhibition, active compounds read high. A digest of the protocol: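 DNA repair mutant yeast, compound exposure, growth read-out; inhibition is taken relative to vehicle.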
Test [2] in a line: NCI Yeast Anticancer Drug Screen. Data for the mec2-1 strain (AID 157). The following applies: S. cerevisiae mec2-1 strain, active compounds read high. An outline of the steps:
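Yeast mec2-1 mutant treated with compound. Readout: growth inhibition vs vehicle controls.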

The nature of test [3]: NCI Yeast Anticancer Drug Screen. Data for the sgs1 mgt1 strain (AID 161).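 Also: 0% = growth of cultures given vehicle only.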 The following applies: S. cerevisiae sgs1 mgt1 strain, active compounds read high. A digest of the protocol: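 Inhibition of yeast growth, normalised to vehicle-treated controls, is reported for a strain bearing genetic alterations in DNA damage repair.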
Test [4] can be described thus: NCI Yeast Anticancer Drug Screen. Data for the cln2 rad14 strain (AID 165).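 Also: 0% = growth equal to vehicle treated cultures.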 The following applies: S. cerevisiae cln2 rad14 strain, active compounds read high. A digest of the protocol: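 cln2 rad14 yeast strain; compound exposure; growth inhibition read vs vehicle controls.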
Test [5] is described as follows: NCI Yeast Anticancer Drug Screen. Data for the bub3 strain (AID 167). The following applies: S. cerevisiae bub3 mutant strain, active compounds read high. An outline of the steps:
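In this screen, a yeast mutant lacking normal mitotic checkpoint function is challenged with compound. Relative growth versus vehicle gives the inhibition value.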

The nature of test [6]: NCI Yeast Anticancer Drug Screen. Data for the mlh1 rad18 strain (AID 175). The following applies: S. cerevisiae mlh1 rad18 strain growth inhibition, active compounds read high. A digest of the protocol: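 Yeast w/ defined DNA-repair lesions; compound exposure; growth vs vehicle controls → % inhibition.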
The mark [7] stands for this setting: at 5.0 µM (retest, dose inferred, filed as 0.5).
Where [8] appears, read: at 50.0 µM (retest, dose inferred, filed as 5.0).

For the molecule `CC1(C)COC(C)(C(=O)O)OC1`, the growth inhibition in test [1] (setting [7]) was 2%; in test [1] (setting [8]), -5%; in test [1] (at 50.0 µM), 51.6%; in test [2] (setting [7]), -2%; in test [2] (setting [8]) it was -1%; in test [2] (at 50.0 µM), -3.35%. The growth inhibition in test [3] (setting [7]) is 4%; in test [3] (setting [8]) it was 2%; in test [3] (at 50.0 µM) it was -5.8%; in test [4] (setting [7]) it was 0%; in test [4] (setting [8]) it was -6%; in test [4] (at 50.0 µM), -50.7%. The growth inhibition in test [5] (setting [7]) was -4%; in test [5] (setting [8]), 0%; in test [5] (at 50.0 µM) it was -1.8%; in test [6] (setting [7]) it was 6%; in test [6] (setting [8]) it was -1%; in test [6] (at 50.0 µM), -8%.

As to `O=C1C=CC(=O)c2c(O)c(N3CCN(CCOCCO)CC3)c(Br)c(O)c21`, the growth inhibition is 15% in test [1] (setting [7]); 96% (active) in test [1] (setting [8]); 88.3% (active) in test [1] (at 50.0 µM); 13% in test [2] (setting [7]); 98% (active) in test [2] (setting [8]); 88.6% (active) in test [2] (at 50.0 µM). Further, the growth inhibition in test [3] (setting [7]) was 18%; in test [3] (setting [8]) it was 97% (active); in test [3] (at 50.0 µM), 89.7% (active); in test [4] (setting [7]), 17%; in test [4] (setting [8]) it was 96% (active); in test [4] (at 50.0 µM), 86.4% (active). Besides, the growth inhibition is 25% in test [5] (setting [7]); 96% (active) in test [5] (setting [8]); 85.9% (active) in test [5] (at 50.0 µM); 16% in test [6] (setting [7]); 98% (active) in test [6] (setting [8]); 86.5% (active) in test [6] (at 50.0 µM).

On to `S=C(Nc1ccccc1)[S][Sb]([S]C(=S)Nc1ccccc1)[c]1ccccc1`, for which the growth inhibition in test [1] (setting [7]) was -5%; in test [1] (setting [8]), 80% (active); in test [1] (at 50.0 µM), 41.4%; in test [2] (setting [7]) it was -6%; in test [2] (setting [8]), 98% (active); in test [2] (at 50.0 µM), 20%. For the same molecule, the growth inhibition in test [3] (setting [7]) is -56%; in test [3] (setting [8]) it was 77% (active); in test [3] (at 50.0 µM) it was 43.1%; in test [4] (setting [7]) it was -8%; in test [4] (setting [8]) it was 34%; in test [4] (at 50.0 µM), 12.1%. For the same molecule, the growth inhibition in test [5] (setting [7]) was -11%; in test [5] (setting [8]) it was 25%; in test [5] (at 50.0 µM), 3.15%; in test [6] (setting [7]), -2%; in test [6] (setting [8]), 94% (active); in test [6] (at 50.0 µM), 63.4%.

Consider `COc1ccc(N=C2C(=S)N(c3ccc(OC)cc3)/C(=N/S(=O)(=O)c3ccccc3)N2c2ccccc2)cc1`, for which the growth inhibition in test [1] (setting [7]) was 10%; in test [1] (setting [8]) it was 18%; in test [1] (at 50.0 µM), 8.6%; in test [2] (setting [7]), 9%; in test [2] (setting [8]), 23%; in test [2] (at 50.0 µM), -4.1%. In addition, the growth inhibition is -23% in test [3] (setting [7]); 0% in test [3] (setting [8]); 5.7% in test [3] (at 50.0 µM); -11% in test [4] (setting [7]); 3% in test [4] (setting [8]); 11.2% in test [4] (at 50.0 µM). The growth inhibition is -13% in test [5] (setting [7]); 11% in test [5] (setting [8]); 1.65% in test [5] (at 50.0 µM); 14% in test [6] (setting [7]); 16% in test [6] (setting [8]); 14% in test [6] (at 50.0 µM).

In the case of `Cc1ccc(S(=O)/C=C/S(=O)(=O)c2ccc(C)cc2)cc1` (stereo not given), the growth inhibition is 99% (active) in test [1] (setting [7]); 99% (active) in test [1] (setting [8]); 99.3% (active) in test [1] (at 50.0 µM); 99% (active) in test [2] (setting [7]); 100% (active) in test [2] (setting [8]); 99.6% (active) in test [2] (at 50.0 µM). The growth inhibition is 100% (active) in test [3] (setting [7]); 100% (active) in test [3] (setting [8]); 99.5% (active) in test [3] (at 50.0 µM); 98% (active) in test [4] (setting [7]); 100% (active) in test [4] (setting [8]); 99.5% (active) in test [4] (at 50.0 µM). Besides, the growth inhibition is 99% (active) in test [5] (setting [7]); 100% (active) in test [5] (setting [8]); 99.6% (active) in test [5] (at 50.0 µM); 100% (active) in test [6] (setting [7]); 100% (active) in test [6] (setting [8]); 99.5% (active) in test [6] (at 50.0 µM).

As for `COc1ccc(C)cc1NC(=O)ON=C1CCCCC1`, the growth inhibition is 45% in test [1] (setting [7]); 83% (active) in test [1] (setting [8]); 88.2% (active) in test [1] (at 50.0 µM); 35% in test [2] (setting [7]); 88% (active) in test [2] (setting [8]); 91.8% (active) in test [2] (at 50.0 µM). In addition, the growth inhibition in test [3] (setting [7]) is 47%; in test [3] (setting [8]), 92% (active); in test [3] (at 50.0 µM), 91.9% (active); in test [4] (setting [7]), 38%; in test [4] (setting [8]), 81% (active); in test [4] (at 50.0 µM) it was 90.5% (active). The growth inhibition in test [5] (setting [7]) was 30%; in test [5] (setting [8]), 91% (active); in test [5] (at 50.0 µM) it was 91.7% (active); in test [6] (setting [7]) it was 48%; in test [6] (setting [8]), 94% (active); in test [6] (at 50.0 µM) it was 90.5% (active).

As to `CCCCC#CC(=O)OCCCCC`, the growth inhibition in test [1] (setting [7]) is -2%; in test [1] (setting [8]), 0%; in test [1] (at 50.0 µM), -18.9%; in test [2] (setting [7]), 4%; in test [2] (setting [8]) it was 1%; in test [2] (at 50.0 µM), -3.1%. The growth inhibition was 1% in test [3] (setting [7]); 3% in test [3] (setting [8]); -13.4% in test [3] (at 50.0 µM); -5% in test [4] (setting [7]); -2% in test [4] (setting [8]); 25.1% in test [4] (at 50.0 µM). Also, the growth inhibition in test [5] (setting [7]) is 1%; in test [5] (setting [8]), 3%; in test [5] (at 50.0 µM) it was -14.6%; in test [6] (setting [7]), -2%; in test [6] (setting [8]), -4%; in test [6] (at 50.0 µM), -16.4%.

For the molecule `COC(=O)C(=O)C(C(=O)c1ccc(F)cc1)c1nc2n(c1O)C(=N)N=N2` (stereo not given), the growth inhibition is 1% in test [1] (setting [7]); 52% in test [1] (setting [8]); 39.6% in test [1] (at 50.0 µM); -17% in test [2] (setting [7]); 46% in test [2] (setting [8]); 77.6% (active) in test [2] (at 50.0 µM). Further, the growth inhibition in test [3] (setting [7]) was 19%; in test [3] (setting [8]), 76% (active); in test [3] (at 50.0 µM), 23.9%; in test [4] (setting [7]), 14%; in test [4] (setting [8]) it was 57%; in test [4] (at 50.0 µM), 59.9%. In addition, the growth inhibition in test [5] (setting [7]) is 14%; in test [5] (setting [8]), 67%; in test [5] (at 50.0 µM), 35.2%; in test [6] (setting [7]), 24%; in test [6] (setting [8]), 79% (active); in test [6] (at 50.0 µM), 34.8%.

Consider `Cc1noc(NS(=O)(=O)c2ccc(NC(=S)/N=C/c3c(O)[nH]c(=O)[nH]c3=O)cc2)c1C`, for which the growth inhibition is -1% in test [1] (setting [7]); -5% in test [1] (setting [8]); 16.1% in test [1] (at 50.0 µM); -18% in test [2] (setting [7]); -11% in test [2] (setting [8]); 9.75% in test [2] (at 50.0 µM). The growth inhibition was -8% in test [3] (setting [7]); -5% in test [3] (setting [8]); 16.5% in test [3] (at 50.0 µM); -24% in test [4] (setting [7]); -19% in test [4] (setting [8]); 44.8% in test [4] (at 50.0 µM). The growth inhibition in test [5] (setting [7]) is 4%; in test [5] (setting [8]), 10%; in test [5] (at 50.0 µM), 6.05%; in test [6] (setting [7]) it was 7%; in test [6] (setting [8]) it was -2%; in test [6] (at 50.0 µM), 15.8%.

`CC(O[Si](c1ccccc1)(c1ccccc1)C(C)(C)C)[C@H](NC(=O)OC(C)(C)C)C(=O)O[Si](c1ccccc1)(c1ccccc1)C(C)(C)C` (stereo not given in full): the growth inhibition in test [1] (setting [7]) is 91% (active); in test [1] (setting [8]), 99% (active); in test [1] (at 50.0 µM), 89.9% (active); in test [2] (setting [7]) it was 88% (active); in test [2] (setting [8]), 99% (active); in test [2] (at 50.0 µM), 92.9% (active). In addition, the growth inhibition in test [3] (setting [7]) was 96% (active); in test [3] (setting [8]) it was 100% (active); in test [3] (at 50.0 µM), 92.8% (active); in test [4] (setting [7]) it was 93% (active); in test [4] (setting [8]), 99% (active); in test [4] (at 50.0 µM), 91.2% (active). The growth inhibition in test [5] (setting [7]) is 71% (active); in test [5] (setting [8]), 84% (active); in test [5] (at 50.0 µM), 91.3% (active); in test [6] (setting [7]) it was 93% (active); in test [6] (setting [8]), 99% (active); in test [6] (at 50.0 µM), 89% (active).
